Experimental data reported in PubChem BioAssay AID1851 (National Center for Advancing Translational Sciences (NCATS), 2009).
The whole screen tested about 16,000 compounds, of which about 5,100 (32%) were called active. About 25% were inconclusive and are not listed. Some of the results follow. Unmarked numbers belong to inactive results. Calls follow the shape of the dose curve; as a rule, active = well fitted curve in the direction sought with a large enough effect; inconclusive = small, poorly fitted or top-dose-only effect, or effect the other way; inactive = no such curve, though single readings can be large or run the other way.

biological target: Cytochrome P450 3A4 (Homo sapiens) (UniProt P08684); test: Cytochrome panel assay with activity outcomes; conditions: recombinant CYP, pro-luciferin dealkylation, luminescence, p450-cyp3a4; series mostly up to 57.1 µM; activity, negative = inhibition: at the top concentration
% is scaled to controls: 0 for no effect and ±100 for the full control effect.

Chain of Cytochrome P450 3A4 (Homo sapiens) (P08684 whole entry, looked up): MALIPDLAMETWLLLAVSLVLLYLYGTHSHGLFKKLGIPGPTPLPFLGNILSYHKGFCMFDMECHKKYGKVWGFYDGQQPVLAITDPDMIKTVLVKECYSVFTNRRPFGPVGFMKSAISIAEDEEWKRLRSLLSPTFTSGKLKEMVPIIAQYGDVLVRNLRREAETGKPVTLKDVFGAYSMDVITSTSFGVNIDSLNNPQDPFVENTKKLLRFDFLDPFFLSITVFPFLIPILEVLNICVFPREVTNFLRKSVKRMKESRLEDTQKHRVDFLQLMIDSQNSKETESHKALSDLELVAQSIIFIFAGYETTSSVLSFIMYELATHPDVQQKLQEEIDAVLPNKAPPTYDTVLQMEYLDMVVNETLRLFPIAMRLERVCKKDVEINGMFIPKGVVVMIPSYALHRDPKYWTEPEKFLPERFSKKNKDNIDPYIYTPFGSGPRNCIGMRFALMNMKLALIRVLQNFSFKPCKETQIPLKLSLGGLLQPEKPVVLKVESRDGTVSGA

Row | SMILES | AC50 | activity, negative = inhibition
1 | N[C@@H](C(=O)O)c1ccc(P(=O)(O)O)cc1 |  | -17.9%
2 | CC(C)N(CC(=O)O)CC(=O)O |  | -7.3% [at 11.4 µM]
3 | O=C(Nc1ccc(Cl)cc1)NC1CCCCC1 |  | 9.33% [at 2.29 µM]
4 | O=C(c1cc(C(F)(F)F)cc(C(F)(F)F)c1)N1CCC2(CC1)CCN(c1ncccn1)CC2 |  | -9.89%
5 | CCOC(=O)c1[nH]c2cc3c(cc2c1NC(=O)CN1CCC2(CC1)OCCO2)OCO3 |  | 14.9%
6 | CCOc1cc(NC(=S)NCC2CCCO2)c(OCC)cc1NC(=O)c1cccc(C)c1 (stereo not given) | 12.6 µM (active) | 
7 | O=C(COc1cccc2ccccc12)N1c2ccccc2CCc2ccccc21 | 7.94 µM (active) | 
8 | O=C1C2[C@@H](c3ccccc3)N[C@@H](c3ccccc3)C1[C@H](c1ccccc1)N[C@H]2c1ccccc1 |  | 5.64% [at 11.4 µM]
9 | CCC1CCc2c(c3ccccc3[nH]c2=O)O1 (stereo not given) |  | -20.1% [at 2.29 µM]
10 | CC(C)(CC(=O)N1CCN(c2ccc(Cl)cc2)CC1)CC1=NS(=O)(=O)c2ccccc2N1 | 2.51 µM (active) | 
11 | N#C/C(=C(\O)C(=O)O)c1ccc(-c2cccc3ccccc23)cc1 |  | -22% [at 11.4 µM]
12 | C[C@@](O)(CNS(=O)(=O)c1ccccc1)c1ccccc1 |  | -21.9% [at 11.4 µM]
13 | CCOC(=O)CN(c1ccccn1)S(=O)(=O)c1ccccc1 |  | -29.6%
14 | CCNc1ncc2nc(-c3ccccc3)c(=O)n(C3CC3)c2n1 |  | -27.1%
15 | COc1cc(OC)cc(C(=O)NC(=S)NCCc2ccccc2)c1 | 3.98 µM (active) | 
16 | COc1ccc(CNc2nc(-c3ccccc3CN(C)C)nc3ccccc23)c(OC)c1 | 7.94 µM (active) | 
17 | O=C(Nc1cccc(-c2nc3ccccc3s2)c1)c1ccc2c(c1)OCO2 | 2.24 µM (active) | 
18 | CCCC1CCC(c2ccc(C(N)=O)cc2)CC1 (stereo not given) |  | -23.3%
19 | CC(C)CCNC(=O)Cc1ccccc1[N+](=O)[O-] |  | -33.7%
20 | NC(N)=NC(N)=Nc1c(F)c(F)c(F)c(F)c1F |  | -1.13% [at 11.4 µM]
21 | Cc1cc(N2CCOCC2)ccc1/C=C1\SC(=O)N(C(C)C)C1=O |  | -18.9%
22 | CC(C)C(NC(=O)C12CC3CC(CC(C3)C1)C2)C(=O)NC1=NCCS1 (stereo not given) | 15.8 µM (active) | 
23 | Cc1c(Cl)c([N+](=O)[O-])nn1Cc1ccc(C(=O)N/N=C\c2cccc(Br)c2)o1 | 3.98 µM (active) | 
24 | OCCN1CCN(C(=S)c2ccc(Br)cc2)CC1 |  | 0.405%
25 | O=C(O)c1cccc(CN2CCCCC2)c1 |  | -0.758% [at 11.4 µM]
26 | COc1cccc(/C=N/n2c(=S)n(C)c3cc(C)c(C)cc32)c1OC |  | -9.43% [at 2.29 µM]
27 | COc1cccc(OC)c1OCCCCN1CCCC1 |  | -8.41%

Row | SMILES | AC50 | activity, negative = inhibition
28 | O=[N+]([O-])c1ccc(N2CCCC2)cc1N1CCCC1 |  | -24.1%
29 | CC(=O)N1CCN(S(=O)(=O)c2ccccc2)C1c1ccccc1 (stereo not given) | 11.2 µM (active) | 
30 | NCCCCN |  | 6.31%
31 | CCOC(=O)CCN1C(=O)[C@H]2[C@H]3[C@H](O)[C@H](O)C/C(=N/O[C@@H]4O[C@@H](COC(C)=O)[C@@H](OC(C)=O)[C@@H](OC(C)=O)[C@H]4OC(C)=O)[C@@H]3CC[C@@H]2C1=O |  | -20.3% [at 11.4 µM]
32 | O=C(Cc1ccc(-n2c(=O)[nH]c3ccccc3c2=O)cc1)N1CCN(c2cccc(Cl)c2)CC1 | 3.16 µM (active) | 
33 | CC(C)(C)n1nc(-c2ccc(Cl)cc2)c2c(N)ncnc21 |  | -12.7%
34 | CCC(=O)Nc1ccccc1C(=O)OCC(=O)c1cccc2ccccc12 | 11.2 µM (active) | 
35 | Cc1ccc(OC(=O)c2cccc(C(=O)Oc3ccc(C)cc3)n2)cc1 |  | 6.37% [at 11.4 µM]
36 | CC1Cc2ccccc2N1C(=O)c1cc2c(=O)n3ccccc3nc2n1C (stereo not given) |  | -16.7%
37 | Cc1cn([C@H]2C[C@H](O)[C@@H](COC(N)=O)O2)c(=O)[nH]c1=O |  | -22.2% [at 11.4 µM]
38 | CC(=O)O[C@]12CC[N@+]3(C)CCCC[C@@H]3[C-]1Nc1ccccc12 |  | 0.352% [at 11.4 µM]
39 | COc1ccc(C2C(C#N)=C(N)OC3=C2C(=O)CC(C)(C)C3)c([N+](=O)[O-])c1OC (stereo not given) | 5.01 µM (active) | 
40 | Cc1cc(C=O)c(C)n1-c1ccc(N2CCCCC2)c([N+](=O)[O-])c1 | inactive | 
41 | O=C(/C=C/c1ccc(Br)cc1)NC1CCCCCC1 |  | -12.6% [at 11.4 µM]
42 | N=C(N)SCc1nc2ccccc2c(=O)n1-c1ccccc1Cl |  | -15.4% [at 2.29 µM]
43 | CS(=O)(=O)N1CCC2(CCCN(C(c3ccccc3)c3ccccc3)C2)CC1 | 3.98 µM (active) | 
44 | COc1cccc(Cn2c(=O)cnc3cnc(N4CCN(C)CC4)nc32)c1 | 15.8 µM (active) | 
45 | O=C(c1ccncc1)N1CCC2(CCN(Cc3ccccc3)CC2)CC1 | 15.8 µM (active) | 
46 | CNC[C@@H](SC)c1ccc(O)c(O)c1 |  | -6.87% [at 11.4 µM]
47 | COc1cc(CNCc2cccs2)ccc1OCC(=O)NC(C)(C)C | 4.47 µM (active) | 
48 | CC1Cc2ccccc2N1C(=O)CSCC(=O)O (stereo not given) |  | -12.7%
49 | COc1cccc2c1C(=O)c1c(O)c3c(c(O)c1C2=O)C[C@@](O)(C(=O)CO)C[C@H]3O[C@H]1C[C@@H](N)[C@H](O)[C@@H](C)O1.[W] |  | -15.2% [at 11.4 µM]
50 | COC(=O)[C@@]1(Cc2ccc(OC)cc2)[C@@H]2[C@@H](CC(=O)[C@H]2CC(=O)C(=O)N(C)C)CN1C(=O)c1ccccc1 | 1 µM (active) | 
51 | COc1ccc2[nH]c3cc4c(=O)c5cc(OC)ccc5[nH]c4cc3c(=O)c2c1 |  | -0.294% [at 11.4 µM]
52 | Cc1cccc(-n2nc([N+](=O)[O-])c(=NCc3cccnc3)n2O)c1 | 15.8 µM (active) | 
53 | Cc1ccc(-n2c(=O)c3sccc3n(CC(=O)NCc3ccco3)c2=O)cc1F |  | -1.5%
54 | CCOc1ccc(N2C(=O)/C(=C/c3cccs3)N(CC(=O)OC)C2=S)cc1 |  | -26.9%

Row | SMILES | AC50 | activity, negative = inhibition
55 | COc1ccc(-n2c(=O)c(-c3cccc(C#N)c3)nc3cnc(N4CCNCC4)nc32)cc1 |  | -26.2%
56 | Cc1cccc(C(CC(=O)N2CCCC2)c2ccccc2)c1O (stereo not given) | 2.51 µM (active) | 
57 | COc1ccc(N2C(N)=NC(N)=NC2(C)C)cc1 |  | 8.11%
58 | N=C(N)c1ccc(N=Nc2c(O)ccc3c2[nH]c2ccccc23)cc1 |  | -6.87% [at 11.4 µM]
59 | Cc1ccc(CCN2CC(C(=O)NCCN3CCOCC3)CC2=O)cc1 (stereo not given) |  | -12.6%
60 | CC(C)N1CCN(c2ccncc2S(=O)(=O)N2CCCCC2)CC1 | 3.16 µM (active) | 
61 | COc1cc(/C=C(\C#N)C(=O)NCC2CCCO2)c([N+](=O)[O-])cc1OC (stereo not given) |  | 12.9%
62 | CN(C)CCCc1c2ccccc2nc2ccc(Cl)cc12 |  | -1.41% [at 11.4 µM]
63 | CC(C)(Oc1ccc(Cl)cc1)C(=O)Nc1ccncc1 | 0.794 µM (active) | 
64 | CCC(C)N1C(=O)C2C(C(=O)Nc3cccc(OC)c3)C3C=CC2(O3)C1C(=O)NC1CCCCC1C (stereo not given) | 15.8 µM (active) | 
65 | O=C1C[C@H](c2ccccc2)[C@@H](c2ccc(Br)cc2)O1 |  | 1.97% [at 11.4 µM]
66 | COc1cccc(C(=O)NCCN2CCOCC2)c1 |  | -9.86%
67 | CCOC(=O)N/N=C/c1ccc(C)o1 |  | -15.3%
68 | C/C=C\C1=C(CO)C(=O)C2O[C@]2(CC=C(C)C)C1=O (stereo not given in full) |  | -13.4% [at 11.4 µM]
69 | COC(=O)CNC(=O)CCCCC(=O)NCC(=O)OC |  | 2.89%
70 | CCCC/C=C/C(NC(=O)C(C)(C)C)c1ccccc1 (stereo not given) | 25.1 µM (active) | 
71 | Clc1ccc2c(N3CCC(CCC4CCN(c5ncnc6cc(Cl)ccc56)CC4)CC3)ncnc2c1 |  | -31.6% [at 11.4 µM]
72 | Cc1[nH]n(C(C)(C)C)c(=O)c1Sc1ccccc1 |  | 28.8%
73 | CCOc1nc(N2CCCCC2)nc(-n2cc(-c3ccccc3)nn2)n1 | 15.8 µM (active) | 
74 | CC(C)(C)c1ccc(O)c(CN(Cc2cc(C(C)(C)C)ccc2O)C2CCCCC2)c1 |  | -3.22% [at 11.4 µM]
75 | Cc1ccccc1OCC(=O)NC(=S)Nc1ccc(Br)c(C)n1 |  | -6.09%
76 | Cc1cnc(CNc2ccnc(-c3cccc(NS(C)(=O)=O)c3)n2)cn1 | 15.8 µM (active) | 
77 | C/C(O)=C\c1nc2ccccc2oc1=O |  | -17.8%
78 | N#C/C(=C\c1cc(Cl)cc(Cl)c1O)C(=O)NC1CCCCC1 | 15.8 µM (active) | 
79 | COc1ccccc1N1CCN(CCCCNC(=O)c2ccc(-c3ccc(C(C)=O)cc3)cc2)CC1 |  | -14.3%
80 | COc1ccccc1CNC(=O)CCN1C(=O)COc2ccc(C)cc21 | 11.2 µM (active) | 
81 | C=CCNC(=O)C1CCN(S(=O)(=O)CC)CC1 |  | 3.37%

Row | SMILES | AC50 | activity, negative = inhibition
82 | Cc1ccccc1-c1nc(CS(=O)CC(=O)NCCCN(C)c2ccccc2)c(C)o1 (stereo not given) | 3.98 µM (active) | 
83 | COc1cccc(-c2ccc3ncnc(NCCc4c[nH]c5ccc(OC)cc45)c3c2)c1 | 1.26 µM (active) | 
84 | C[C@H]1[C@H](C)OC(=O)C[C@H](O)C[C@H](O)C[C@H](O)CC[C@H](O)[C@H](O)CC(=O)C[C@H](O)[C@H](C(=O)O)[C@H](O)C[C@H](O[C@@H]2O[C@@H](C)[C@H](O)[C@@H](N)[C@@H]2O)C=CC=CC=CC=CCCC=CC=C[C@@](C)(O)[C@H]1O |  | 7.28% [at 11.4 µM]
85 | Clc1ccc(Cc2nc(-c3cccnc3)no2)cc1 | 2.51 µM (active) | 
86 | O=c1c(-c2cc(F)cc(F)c2)nc2cnc(Oc3ccccc3)nc2n1C1CC1 |  | -14%
87 | CC(C)Cc1ccc([C@H](C)C(=O)O)cc1 | inactive | 
88 | COc1ccc(C(=O)Nc2ccc(Cl)cn2)cc1Cl | 28.2 µM (active) | 
89 | O=C(c1ccc(Cl)c(Cl)c1)c1cc(-c2ccccn2)c(N2CCOCC2)s1 | 14.1 µM (active) | 
90 | FC(F)(F)c1ccccc1-c1nc(NCCN2CCOCC2)c2ccccc2n1 | 7.94 µM (active) | 
91 | C=CCc1cccc2cc(C(=O)N(CC)CC)c(=O)oc12 | 11.2 µM (active) | 
92 | COC(=O)Cn1nc(-c2ccccc2)n(-c2ccccc2)c1=S |  | 14.3%
93 | CC[C@H](NC(C)C)[C@H](O)c1ccc(O)c2[nH]c(=O)ccc12 |  | -10.3%
94 | CCOC(=O)c1ccc(N/C(=N\S(=O)(=O)c2ccccc2C)c2ccccc2)cc1 | 2 µM (active) | 
95 | COc1ncc2nc(-c3cccs3)c(=O)n(CCC#N)c2n1 | 10 µM (active) | 
96 | CC(=O)NC1(c2cccc(F)c2)CCN(CC(=O)NC(C)C)CC1 |  | -4.95%
97 | Cc1ccc(S(=O)(=O)CCCS(=O)(=O)c2ccc(C)cc2)cc1 | 12.6 µM (active) | 
98 | O=C(O)c1cc(-c2ccc(-c3ccccc3)cc2)nc2cc3ccccc3cc12 |  | 2.43% [at 11.4 µM]
99 | COCCN1CN=C(Nc2nc3ccccc3s2)NC1 |  | -29.2%
100 | O=C(Cn1c(=O)n(Cc2ccco2)c(=O)c2c3c(sc21)CCCCC3)c1ccccc1 | 14.1 µM (active) | 
101 | CCc1cc2c(Sc3nc4ccccc4s3)ncnc2s1 |  | 6.04% [at 2.29 µM]
102 | Cc1cc2cc(C)c3nnc(SCC(=O)NCc4ccc5c(c4)OCO5)n3c2cc1C | 0.562 µM (active) | 
103 | Cc1ccc2c(c1)/C(=N/OC(=O)c1ccc(F)cc1)CCS2 |  | 24.5%
104 | CN(C)c1ncnc2ccc(-c3cccc(C#N)c3)cc12 | 12.6 µM (active) | 
105 | C[C@H](C[C@H](N)C(=O)O)C(=O)O |  | -6.08%
